# In the supplement of paper PMC11417369:
# ± gives the standard deviation of the averaged measurements. The full ranking holds about 25,000 sequences; the median of “ln(normalized median fluorescence intensity)” is about 10, and the highest 2% start at about 12. What follows is part of a selection rich in the highest values, with near analogues and random picks from the rest.
# Test system: PfAP2-G AP2 domain (GST-tagged)
# Assay: gcPBM binding intensity (ln(normalized median fluorescence intensity)); higher = stronger DNA binding
# Outline: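 Binding intensity values are the highest Masliner-normalised natural-log median intensity among replicate spots of either probe orientation. The binding step lasted 1 h in 1× PBS with 1% milk, 0.2 mg/ml BSA, 0.5% salmon testes DNA and 0.03% Triton X-100, using GST-tagged P. falciparum DNA-binding domains expressed in E. coli on an Agilent 4 × 180k array of primer-extended double-stranded 36-bp intergenic genomic probes plus negative controls. Alexa488 anti-GST antibody and a 488 nm scan detected bound protein.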
row,Sequence,gcPBM binding intensity (ln)
1,CATATTTTGAACTTCACACATATATATATATATATA [CACACA_site4228],10.3 ± 0.54
2,TTTTTTATTAAAAGTAGTACACATGAAAAAAAAAAA [XGTACX_site5524],11.8 ± 1
3,TACACCCACCCACATACACACACATACACATATATA [CACACA_site8503],10.3 ± 0.35
4,TAAAAAAAAATAAAAAGTACATATATATATATATAT [XGTACX_site1155],11.1 ± 0.86
5,TATATTTAACATACTTTTTTTTTTTTTTTTTTTTTT [CACACA_negctrl_site938],10.9 ± 0.45
6,ATATATATATATATGTGTACACAAAAAATATTATAT [XGTACX_site5741],11.6 ± 0.83
7,TTCTTTTTAAATTACACACACATATAAATATGTATA [CACACA_site7618],10.04 ± 0.071
8,TCCTCTTCAATATATATATATTATAAATAAATAAAT [CACACA_negctrl_site1756],9.91 ± 0.38
9,ATTAGAGAATCGTAACCCAAATGAACATACTTAAAT [GTGCAC_negctrl_site363],10.04 ± 0.035
10,TTTTCATGTTGTAAAGCATGCTTTACTCATAAAAAA [TGCATGCA_site917],9.95 ± 0.23
11,CAAAGATAAAATGATGCACACAAAAGGGTGTAATAT [CACACA_site8499],10.25 ± 0.014
12,TACAAAAAATTATGGAGTACATATATAATATACAAT [XGTACX_site1004],11.5 ± 0.88
13,CATTAATATATATATACATGCACGTTTTAAAAAAAA [TGCATGCA_site875],10.1 ± 0.23
14,AAAAAAAAAAAAAAAGGTACACAAATACGTCCTGCA [XGTACX_site3354],11.5 ± 0.74
15,TATTATGTCTAAAATAACATATTAATATATTATTTC [CACACA_negctrl_site285],9.77 ± 0.11
16,AAAAACGATTAATGTGTACACACATAGTTATAAACA [CACACA_site8659],11.7 ± 1.2
17,ATATATTTATTTTGTGCACACAACGCAAACCTTTTA [CACACA_site3508],10.5 ± 0.27
18,AAAATAATATATGTATGTACATATACACATATAGAA [XGTACX_site2218],11.1 ± 0.59
19,TTTTTATAAAAATGAACACACACATATATATATATA [CACACA_site9160],10.2 ± 0.49
20,TTAAGTAGTACATACACACACATATACAAAAAGAAA [CACACA_site3972],11.7 ± 1.2
21,ATATATATATATATATGTACATATTTTATTTAATTT [XGTACX_site1807],11.2 ± 0.69
22,TATATATATATATGTTGTACTTTTAATTTAAATGTA [XGTACX_site4239],11.6 ± 0.94
23,TATATTTATTTTCTGTGTACACATATGTTGTGTATT [XGTACX_site7640],11.6 ± 1
24,AAAATGTGCCCACGCGTACACACAAAAAAAGAAAAA [CACACA_site2004],11.6 ± 0.79
25,ATCTTATCATTTTAAAGTACATAATTAATTCTTTTT [XGTACX_site3999],11.2 ± 0.67

row,Sequence,gcPBM binding intensity (ln)
1,TTTATTTATTTTTGTTGTACACTTGTATATATTATT [XGTACX_site6486],11.4 ± 0.8
2,ATGTATATATATATATGTACTAATTAGTAGTTTACG [XGTACX_site6272],11.1 ± 0.71
3,CGAAACCATATGTACACACACATATATAAATATGTA [CACACA_site7082],11.3 ± 0.88
4,TTTAAAAATTAATTCTGTACACATTTTTATTATATT [XGTACX_site4212],11.5 ± 0.81
5,ATGTCTATATATTAAGGTACACATATATGCTATTCA [XGTACX_site6008],11.1 ± 0.57
6,TATATTTTATATTAGTGTACAAATTTCATTTTTCAT [XGTACX_site2204],11 ± 0.5
7,ATATATATACTGTGTACACAAATATATATTATATAT [CACACA_site6104],11.6 ± 0.84
8,TTGCATTAATTTATGTGTACATATAAATTTTTATTT [XGTACX_site3060],11.6 ± 0.88
9,ATTTTTATTTTTTTTGTGCACATTTTCATTTTCTAT [GTGCAC_site9580],10.54 ± 0.085
10,TTTGTGTATATATAATGTACATTATATTTTTATTAT [XGTACX_site6506],10.9 ± 0.53
11,ATAATATAACACAAATGTACAAAAAATAAATAAATA [XGTACX_site385],10.7 ± 0.4
12,ATAACATAACATAATACACACATATAAAAAAGAAAT [CACACA_site3028],10.1 ± 0.18
13,TTTTCTCAATTTTGGTGTACTTTTTTCTTAACACAT [XGTACX_site8918],11.7 ± 1
14,TAATTCTTTATTTTTCGTACGTAAAACAAAAAATAT [XGTACX_site862],11.1 ± 0.79
15,AAAGATATTTTTATCTCACACATATAATATATATAT [CACACA_site5478],9.84 ± 0.16
16,TATATAAACCCACCTACACACACAACGTAAATGCAT [CACACA_site8702],10.2 ± 0.14
17,ATGACGTAGTGGTGTACACACATGGTACCTTTATTC [CACACA_site1547],11.6 ± 0.84
18,TGATCTTTACACATATTATATATATATAAAAAAAAA [XGTACX_negctrl_site360],9.99 ± 0.26
19,AAAAAAAAAAAAACAAGTACAAAGGATAGAAAAAAA [XGTACX_site4133],11.2 ± 0.71
20,TTATGTATAAACACACGTACACACACTAAGTATATC [XGTACX_site3254],11.5 ± 1
21,CTTTGGTTATAACACACATGCACACGTAAATAAATA [TGCATGCA_site976],10.5 ± 0.25
22,TTGTATTATTAAATTATAAAACCTATAATTATGGAT [GTGCAC_negctrl_site340],9.68 ± 0.099
23,ATATAAAAAAAAAAAAGTACACATAAACAAATGCAT [XGTACX_site4241],11.7 ± 1
24,AAACGATTAATGTGTACACACATAGTTATAAACATA [CACACA_site7073],11.7 ± 1.2
25,TATATACAAATATGTACACACATTACAGATGTACAT [CACACA_site6586],11.8 ± 0.82

row,Sequence,gcPBM binding intensity (ln)
1,TTTGATGGTACACGTACACACCTTGCAAATATTTTT [CACACA_site4645],11.8 ± 1
2,AAATTAAAATAAAATAGTACATATATTTATATTTTT [XGTACX_site1687],11.1 ± 0.69
3,TTTCTTTTTGTTCGTGTACACACATGAAATTTATAA [CACACA_site8466],11.6 ± 0.86
4,TTAAGAATATCTTAGAGTACATTTTATCATCTTAAA [XGTACX_site8298],11 ± 0.68
5,TTAAAAAAAAAAAGGTGTACTATAATTTAATATCAC [XGTACX_site6316],11.6 ± 1.1
6,ATGTTTGATGCTACACGTACACACCTTGCAAATATT [XGTACX_site1644],11.6 ± 1
7,AAAAAAAAAAGAAAAAGTACATACATACATATATAT [XGTACX_site6405],11.3 ± 0.83
8,TATTTATAAAAATATACACACATACAAATATGCATA [CACACA_site4555],9.815 ± 0.007
9,TATATCATAAAAAATTGTACATATATATATTATATA [XGTACX_site6726],11 ± 0.69
10,TATATACATATATGTACACACATTACAGATGTACAT [CACACA_site966],11.7 ± 0.93
11,CAATAAAAATTAAAATGTACAAATAAATATAAATAT [XGTACX_site7265],10.8 ± 0.29
12,CATCCACAAATATGTACACACATATATAAATATGTA [CACACA_site7407],11.4 ± 0.93
13,ATAACAAAATAAAACACACACACAAATGTACAGATA [CACACA_site5358],11.1 ± 0.72
14,TATATTTGTGCGTGTACACATTTGAAAAAATATATA [CACACA_site5079],11.6 ± 0.88
15,ATTTTGTTCGAAAGGTGTACATATACAAAAATTATG [XGTACX_site957],11.7 ± 1
16,TATCTGTATATGTGTACACATATTCTTAACTCACGC [CACACA_site4255],11.7 ± 1
17,AATCATTTATGGAAAGCATGCTAAATTAGAGTATAC [TGCATGCA_site172],10.03 ± 0.064
18,TATATATATATGTGTAGTACAACAAATATGAAAAAT [XGTACX_site4059],11.7 ± 0.86
19,ATTTATGAAAAGTAAAGTACACACAGGAAAAAAAAA [XGTACX_site3564],11.4 ± 0.72
20,ATTTATTTTGTTGTTGTTTTTATTTGATTGTTTTAT [CACACA_negctrl_site1275],9.785 ± 0.007
21,TTATAAAATTACTTGGTGCATTAGAATATTTCAATA,10.1 ± 0.3
22,CAACACTTTCAAAAATGTACGTACAAATGTATTTTA [XGTACX_site6713],11.7 ± 0.76
23,ATATTAGAAATATGAATAGAAAGAATATATAAGTAT [CACACA_negctrl_site682],9.76 ± 0.37
24,TATATAAATATATATGTACACACATATACATGTTGA [CACACA_site9022],11.3 ± 0.92
25,TGTAATAATTATTGCACGCACACAAAAACCTATAGA [CACACA_site2932],10.7 ± 0.4

row,Sequence,gcPBM binding intensity (ln)
1,AATATATATATGTGTACACATCCAAAATAGGCATAC [CACACA_site5705],11.7 ± 1.1
2,GTTACAGAGAATGTTGTGCACATATCAATAATATAT [GTGCAC_site9671],10.5 ± 0.28
3,GAATGTCTAATTTTGATGCACACTTTTGTGCAATTA [CACACA_site2902],10.2 ± 0.24
4,TATATGTGGGTTTTTTTTATGTGTTTTTCTTTTTTT [CACACA_negctrl_site936],10.2 ± 0.18
5,TCACATATATATTAATGTACATATATTTTTTATGTA [XGTACX_site5125],11.2 ± 0.54
6,AAAAAAAATAATAATACACACAATATGATATGTACA [CACACA_site850],10.4 ± 0.17
7,TTTTGTTGAAAAGTAAGATATTCCAACATGTTTTTA [CACACA_negctrl_site391],9.88 ± 0.014
8,ATGTGTATATATTATTGTACATATATATATATATAT [XGTACX_site4627],11.2 ± 0.82
9,TGTATAAATAAATGCGTACACACTAATAAAAAAAAA [CACACA_site858],11.6 ± 0.8
10,TAAAAGTTCACCTGTACACACATATAAATATGTACA [CACACA_site6901],11.7 ± 0.85
11,AAGATACACTTAATCGCACACGAAATTATATATTTA [CACACA_site3063],10.1 ± 0.24
12,AAAAAAAAAAAAAGGTGTACAAGTATAATTACATAA [XGTACX_site534],11.5 ± 0.95
13,TAAATAGATGTTTTATGTACGTATAAATAAAAAAAA [XGTACX_site3412],11.7 ± 0.88
14,GTGTAATATATTTTTCGTACATATTATATATATATA [XGTACX_site1675],11 ± 0.69
15,GAACCGTTTTTATGTAGTACATATGTATATATATAT [XGTACX_site1577],11.6 ± 1.1
16,ATAACAAATATGATAGCATGCTACATATTACAACTT [TGCATGCA_site524],9.71 ± 0.16
17,TTTATATACAAAAATGCACACGAAAAGTAATATATA [CACACA_site9387],10.28 ± 0.049
18,TTACATACATACAAGTGTACGCATATATTAATATTA [XGTACX_site4006],11.8 ± 1
19,TTATTTTATAATAAAAGTACACAAAAAAAAAAAAAA [XGTACX_site7668],11.4 ± 1.1
20,TTTGATTTTAATGTGTGTACACATTTATTTATATAA [XGTACX_site4806],11.8 ± 1.2
21,AAAAAATGAAAAAACTGTACGCAATTTTGTTTTTAT [XGTACX_site2299],11.7 ± 1.2
22,CAAACCTATATACAAACATGCAATCCACATATTGGT [TGCATGCA_site756],9.99 ± 0.13
